ChEMBL document CHEMBL4513216, “Probing the Open Global Health Chemical Diversity Library for Multistage-Active Starting Points for Next-Generation Antimalarials” (ACS Infect Dis, 2020)
In all, about 68,000 compounds went through this assay and about 2,700 (4%) showed an effect of 50% or more. The entries come from a sample that favours strong results as a whole.

These compounds were tested on Plasmodium berghei (assay: Screen against P. berghei liver stage (PbLuc), transformed with Luciferase, at 2uM). Conditions: tested at 2 uM.
Assay type: functional, HepG2

SMILES	INHIBITION [%]
CC1c2ncc(COCC3CC3)n2CCN1C(=O)c1ccnn1C (stereo unspecified)	21.67
O=C(NC1CC1)[C@H]1CC[C@@H]2[C@@H](CCN2c2ncc(F)cn2)O1	1.07
CC(C)NS(=O)(=O)c1cc(C(=O)O)cc(-c2ccccc2CN(C)C)c1	58.24
CCNC(=O)c1cnc(Cc2ccc(F)cc2)s1	6.55
COc1ccccc1N1CCN(Cc2nc(C)c(C)o2)CC1	-63.57
O=C(C1CC1)N1CCC(O)(CN2CCN(c3ccccc3)CC2)C1 (stereo unspecified)	0.64
Cc1ccc(N(CC(=O)N2CCCCC2)C(=O)C2CCCO2)cc1 (stereo unspecified)	-82.35
CC(C)(O)CN1CCN(C(=O)c2sccc2C#N)CC1	-29.69
COC(=O)CNC(=O)c1c(-n2cnnn2)sc2c1CCCC2	17.26
COc1ccc(CC(=O)NC(C)c2nc3cccnc3n2C(C)C)cc1 (stereo unspecified)	-39.63
Cc1ncccc1CNc1ccc(OCCO)nc1	3.49
c1ccc2c(c1)SCCC2NCc1ccc(N2CCOCC2)cc1 (stereo unspecified)	15.16
Cc1n[nH]c(C2CN(CC(=O)NCCc3ccsc3)CCO2)n1 (stereo unspecified)	50.74
O=C([C@H]1CC[C@@H]2[C@@H](CCN2Cc2nccs2)O1)N1CCCCO1	23.93
Cc1ccc(CN2C[C@@H]3C[C@H](C(=O)NCC4CC4)N(C)[C@@H]3C2)o1	21.06
CC(C)OCCCNC(=O)C1CCC(=O)N(C2CCCC2)C1 (stereo unspecified)	68.61
Cc1ccc(-c2nc(CN3CC(n4nc(C)cc4C)C3)no2)cc1	31.55
Cc1nccc(N2CCCC(C)(C(=O)NC3CCCC3)C2)n1 (stereo unspecified)	1.42
CC(C(=O)N1CCn2cncc2C1)N1CCCC1 (stereo unspecified)	17.2
Cc1ncsc1C(=O)NC1CCN(CCC(N)=O)CC1	-7.02
CS(=O)(=O)CCNC1CCCN(Cc2noc(C3CC3)n2)C1 (stereo unspecified)	33.52
CCOCC1CN(c2ncc(F)cn2)Cc2cn(CC)nc21 (stereo unspecified)	-10.78

SMILES	INHIBITION [%]
c1cc(CCNc2ccc(CC3CCNC3)cn2)ccn1 (stereo unspecified)	-6.19
CNC(=O)c1ccc(NC(=O)NC(C)c2cc(C)oc2C)cc1 (stereo unspecified)	50.59
COc1ccc2c(c1)CCN2Cc1nc2c(cnn2C)c(=O)[nH]1	52.17
COc1nc2c(cc1C(=O)NCCCc1nnc(N)s1)CCC2	38.32
Cc1cc(C)n(CC2CCCN2C(=O)Cc2c(C)noc2C)n1 (stereo unspecified)	51.19
CCCc1[nH]n(C)c(=N)c1-c1ccc2c(c1)OCO2	5.92
CCS(=O)(=O)NCc1nc(C)cc(N2CCCCC2)n1	19.12
CC(C)(C)c1cnc(CN2CCC(CN3CCOCC3)CC2)o1	-10.87
CCn1c(CN(C)C)nnc1C1CCN(Cc2ccc(Cl)cc2F)CC1	-12.75
CCN(C)c1ncnc2c1CCN(Cc1ccc(OC)cc1)CC2	7.86
CN1CC(=O)N(c2ccccc2)CC12CCN(CC1CC1)C2 (stereo unspecified)	-8.23
CCc1c(C)nc2cc(-c3nccn3C)nn2c1N1CCCC(CO)C1 (stereo unspecified)	-40.66
COC1CCN(CCNc2ncc(Br)cc2C)CC1	-4.26
Cc1noc(C)c1CNS(=O)(=O)N(C)Cc1ccccc1Br	-45.67
COCC(O)CN1CCC(NC(=O)c2cccc(C)c2)CC1 (stereo unspecified)	2.32
CC(C)(CO)NCc1nn(Cc2ccccc2)nc1-c1ccccc1	-34.52
Cc1cc(=O)n(C)cc1NC(=O)CC1CCC1	-54.44
CCCc1ccc(OC23CCCN(CC2)C3)c(OC)c1 (stereo unspecified)	-21.37
CCN(CC)C(=O)CN1CCC2(C=Cc3cc(Cl)c(C)cc3O2)CC1	1.4
O=C(NCC1CCCCO1)c1ccc(-c2ccco2)[nH]c1=O (stereo unspecified)	38.67
COc1ccc(C(C)NC(=O)Nc2nnc(C)s2)c(OC)c1 (stereo unspecified)	58.69
COCCN1CCC(CNC(=O)C2(c3ccc(Br)cc3)CCCC2)C1 (stereo unspecified)	66.2

SMILES	INHIBITION [%]
O=C(NCCc1nnc2n1CCC2)NCC1(c2ccccc2)CC1	-1.32
CCCS(=O)(=O)NCc1nc(C)cc(N2CCCC2)n1	15.84
COc1ccc(Oc2nccnc2C2CCN(C(C)=O)CC2)cc1	12
Cc1nccn1CCC1CCCCN1Cc1cnc(N(C)C)nc1 (stereo unspecified)	-4.51
CC1CCCCN1C(=O)c1ccn(COc2ccc(F)cc2)n1 (stereo unspecified)	-12.84
Cc1nccc([C@@H]2C[C@@H]3CCN(S(=O)(=O)N(C)C)C[C@H]3O2)n1	54.16
Cc1ccc(-c2cn[nH]c2C2CCCN(c3nccc(N)n3)C2)cc1 (stereo unspecified)	58
O=C1CCCN1Cc1nnc(SCc2ccc3c(c2)CCC3)o1	52.31
COc1ccc(CCN2CC(n3nc(C)cc3C)C2)cc1	33.55
Nc1ncccc1CN1CCCn2nc(CCC(=O)NC3CC3)cc2C1	26.82
CC(NC(=O)Cc1cccs1)(C(N)=O)c1cccc(Cl)c1 (stereo unspecified)	-18.59
O=C(NCc1cccnc1)Nc1cc(C(F)(F)F)c[nH]c1=O	-13.92
Cc1cc(C)nc(NC2CCOC3(CCCC3)C2)n1 (stereo unspecified)	10.23
O=c1[nH]c(COc2ccc(Cl)cc2)nc2c1CCNC2	12
CCS(=O)(=O)c1ccc(N2CCC(N)CC2)cc1	67.9
CCOc1ccc(Br)cc1C1CCCN1 (stereo unspecified)	53.55
COCCN1C[C@H]2CN(Cc3cccc(OC)c3)CCN2C1=O	36.44
CCO[C@H]1CO[C@@]2(CCCN(S(=O)(=O)c3cccnc3)C2)C1	50.35
CC(CCN1CCOCC1)NC(=O)c1cccc(C(F)(F)F)c1F (stereo unspecified)	18.37
Nc1ncc(-c2cccc(NC(=O)[C@@H]3CCCCN3)c2)cn1	14.95
CC(Nc1ccc2c(c1)CCC2)c1nc(C2CC2)no1 (stereo unspecified)	6.47
O=C1CSC(c2ccc(Cl)cc2Cl)c2c(n(C3CCOCC3)[nH]c2=O)N1 (stereo unspecified)	5.47
